SNCA viab count: reduces viability of HEK-293 SNCA reporter cells | HEK-293-SNCA-luc viability, GF-AFC fluorescence, 24 h | AID 1671193 | Potency, µM (titrated, usually from 57.1 µM), actives largely listed as cytotoxic | actives 0.12% (n = 150,000); note: nearly all actives have a fitted effect of over 30% in size
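Cytotoxicity counterscreen: after 24 h compound treatment of genome-edited SNCA-luciferase HEK-293 cells, live-cell protease substrate GF-AFC read by fluorescence after 30 min; activity scaled between DMSO (0%) and medium-only (-100%), curves Hill-fitted.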
IP6K1 inhibitor: IP6K1 kinase inhibition. AID 1645851. IP6K1 kinase, ADP-Glo luminescence, 2 h; active compounds read low. actives 0.81% (n = 140,000). Q92551. activity change, % (series mostly up to about 58 µM); in the data active = activity change below about -25%
Target sequence (Q92551 whole entry, looked up): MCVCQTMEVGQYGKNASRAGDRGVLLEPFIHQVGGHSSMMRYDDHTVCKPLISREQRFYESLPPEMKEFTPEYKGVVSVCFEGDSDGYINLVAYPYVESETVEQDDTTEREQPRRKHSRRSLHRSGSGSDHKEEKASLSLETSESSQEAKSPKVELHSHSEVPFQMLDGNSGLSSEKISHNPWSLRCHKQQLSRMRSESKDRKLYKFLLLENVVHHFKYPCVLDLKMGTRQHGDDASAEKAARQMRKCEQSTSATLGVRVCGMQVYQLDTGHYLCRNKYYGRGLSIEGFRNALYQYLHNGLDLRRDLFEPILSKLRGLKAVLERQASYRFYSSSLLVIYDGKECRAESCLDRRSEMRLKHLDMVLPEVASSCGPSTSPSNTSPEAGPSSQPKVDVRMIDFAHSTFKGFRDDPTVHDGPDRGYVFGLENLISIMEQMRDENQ
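ADP-Glo luminescence measures ADP made by human IP6K1 during a 2 h RT reaction with ATP/IP6 (mix at 1.3 mM/130 uM); top library doses 57.5 and 19.1 uM final.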
SNCA expr inhib: reduces expression of the alpha-synuclein gene. Potency, µM (top dose mostly 57.2 µM), usual class: inhibitors. actives 0.17% (n = 140,000). HEK-293 SNCA-luciferase knock-in, luminescence, 24 h. AID 1671194; note: nearly all actives have a fitted effect of over 45% in size
KDM5B inh: KDM5B demethylase inhibition | Q9UGL1 | KDM5B demethylase, FDH-coupled NADH fluorescence (FDH is formaldehyde dehydrogenase) | Potency, µM (highest dose often 57.7 µM), usual class: inhibitors | actives 2.6% (n = 220,000) | AID 1347165; note: nearly all actives have a fitted effect of over 70% in size
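Coupled FDH/NAD⁺ fluorescence readout. KDM5BΔAP 200 nM final; compound titration, 10 min RT preincubation; substrate mix 12.5 µM H3K4me3, 25 µM 2-OG, 50 µM Fe(II), 100 µM ascorbate, 0.25 mM NAD⁺, 0.25 U/mL FDH; ΔRFU over 30 min.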
Of the large screens only hits and unclear results are named; the others gave an inactive call. Shown are actives, neighbours in structure and some others; about 2.8% of the full set was active somewhere. Unless noted, calls come from the whole dose curve; as a rule, active = well fitted curve in the direction sought with a large enough effect; inconclusive = small, poorly fitted or top-dose-only effect, or another doubt; inactive = no such curve, though single readings can be large; an effect the other way counts as inactive or inconclusive.

Cc1ccc(C(=O)NCc2nnc3c(-c4nc(C5CC5)no4)cccn23)cc1C	KDM5B inh 10µM
CCSc1ncc(Cl)c(C(=O)Nc2ccc(S(=O)(=O)N(C)c3ccccc3)cc2)n1	SNCA expr inhib inconclusive, KDM5B inh inconclusive
COc1cc(C(=O)OCCCN2CCCN(CCCOC(=O)c3cc(OC)c(OC)c(OC)c3)CC2)cc(OC)c1OC	none (no result: KDM5B inh)
CC(NC(=O)c1ccc(-c2ccc(N3CCCCCC3)nc2)cc1)c1cccnc1 (configuration not stated)	SNCA viab count inconclusive, SNCA expr inhib inconclusive
O=C1CCN(C(=O)c2ccsc2)CCCC(C(=O)N2CCN(c3ccccn3)CC2)CCN1 (configuration not stated)	KDM5B inh 20µM
CCCNC(=O)N1CCCCCC1CN1CCCC1 (configuration not stated)	SNCA expr inhib inconclusive, KDM5B inh 25µM
CC(=O)Nc1ccc(CN2CCC[C@H]2c2nc(-c3ccnc(NS(C)(=O)=O)c3)no2)cc1	KDM5B inh inconclusive
COc1ccc(Cc2nc3nccc(-c4ccc(OC)cc4)n3n2)cc1	KDM5B inh 14µM
NC(=O)C1CCN(c2cc(-c3noc([C@@H]4CCCN4Cc4ccccc4F)n3)ccn2)CC1	KDM5B inh inconclusive
Cc1ccc(-c2ccc3c(n2)CN(C)C(=O)CO3)cc1	none
Cc1c(-c2ccccc2)[nH]c2c(CNC(=O)Cn3ccc(=O)[nH]c3=O)cc(Cl)cc12	KDM5B inh 28µM
COc1ccc(OC)c(-c2cc(-c3cccs3)nc3c(C)noc23)c1	KDM5B inh 40µM
Cc1cc2cc(-c3c(C)noc3C)nc(Nc3ccccn3)c2o1	KDM5B inh inconclusive
COc1ccc(CNC(=O)N[C@@H](CC(C)C)C(=O)O)cc1OC	none (no result: SNCA viab count, IP6K1 inhibitor, SNCA expr inhib)
CCN1CCC(N2CCC3(CC2)NCCc2c3[nH]c3ccc(OC)cc23)CC1	KDM5B inh inconclusive
O=C(CCCn1nnnc1CN1CCOCC1)N1CCCCC1CCc1ccccn1 (configuration not stated)	none
Cc1cccn2cc(-c3cccc(NS(=O)(=O)c4ccc(Cl)c(Cl)c4)c3)nc12	none
Cc1ccc(OCC(=O)Nc2ccc3nc(SCC(N)=O)sc3c2)cc1	none
Cn1ncc2c(-c3ccc([S+](C)(=O)[O-])cc3)cc(C(=O)NCc3ccc(F)cc3)nc21	SNCA expr inhib inconclusive, KDM5B inh 79µM
COCCN(C)C[C@@H]1CN(C(=O)c2ccc(-c3ccco3)cc2)C[C@@H]1CO	KDM5B inh 32µM
CN1CCCC2(C1)CN(C)c1ccc(C(=O)NCc3cccs3)cc12 (configuration not stated)	KDM5B inh 35µM
O=C(N1CCOCC1)N1CCCC1c1nnc2n1CCNC2 (configuration not stated)	KDM5B inh inconclusive
Cc1cn2nc(C(=O)NCc3ccccc3C(F)(F)F)cc2c(N2CCCC2)n1	KDM5B inh 14µM
CC(C)c1noc(-c2cccn3c(CNC(=O)c4cccc(Cl)c4)nnc23)n1	KDM5B inh 22.4µM
CC(=O)NCCNC(=O)[C@@H]1Cc2cn(Cc3c(C)noc3C)c3cccc(c23)[C@H](CC(C)C)N1	none
O=C(c1ccc(-c2ncc3cnc(C4=CCOCC4)cn23)cc1)N1CC[S+](=O)([O-])CC1	KDM5B inh 35µM
CC(Cn1cncn1)NC(=O)c1ccc(S(=O)(=O)NCCO)cc1 (configuration not stated)	none
Cc1ccc(C(=O)CCC(=O)Nc2ccc(C)cc2C)cc1	none
Cc1noc(C)c1Cn1cc2c3c(cccc31)[C@H](CC(C)C)N[C@H](C(=O)NCC1CC1)C2	KDM5B inh 32µM
Cc1ccc2nc(CN3CCCC(CO)(CC4CC4)C3)cn2c1 (configuration not stated)	KDM5B inh 22µM
CC(C)C[C@H](CO)NC(=O)C[C@@H]1c2nc(-c3cccnc3)sc2C[C@@H]2[C@](C)(CO)[C@H](O)CC[C@]21C	KDM5B inh 31.6µM
COc1cccc(-c2cc3c(ccn3C(C)C)c(C(=O)NCc3c(C)cc(C)[nH]c3=O)n2)c1	none
O=C(Cn1ccn2nc(-c3ccccc3)c(CO)c2c1=O)NCc1ccc2c(c1)OCO2	KDM5B inh 32µM
Cc1ccc(C(=O)NCc2nnc3c(-c4nc(C(C)C)no4)cccn23)cc1C	KDM5B inh 28.2µM
Cc1oc(C(O)c2ccccc2F)nc1C(=O)Nc1ccccc1C(N)=O (configuration not stated)	KDM5B inh 35.5µM
COc1cccc(CN2CCCC3(COc4ccccc4C(=O)N3)C2)c1 (configuration not stated)	KDM5B inh 35µM
O=c1cc(CSc2ccc3ccccc3n2)nc2ccccn12	none (no result: SNCA viab count, IP6K1 inhibitor, SNCA expr inhib)
Cc1cc(C)c(NC(=O)Cn2c(=O)n(Cc3ccc(C(=O)NCc4ccco4)cc3)c(=O)c3sccc32)c(C)c1	SNCA viab count inconclusive, SNCA expr inhib 25.1µM
COc1ccc(-c2nc(C)nc3c2CCN(Cc2cc(C)on2)CC3)cc1	KDM5B inh 20µM
CN1Cc2cccn2CC1CNC(=O)c1ccnn1C (configuration not stated)	SNCA expr inhib inconclusive, KDM5B inh 22.4µM
Cc1c(O)nc(SCC(=O)Nc2cccc(C(F)(F)F)c2)n(-c2ccccc2)c1=O	none (no result: SNCA viab count, IP6K1 inhibitor, SNCA expr inhib)
CN(CCC(O)c1ccccc1)C(=O)c1ccc2oc(-c3cccc(F)c3)nc2c1 (configuration not stated)	KDM5B inh 22µM
Cc1noc(C)c1-c1cc2c(cc(C)n2CCN(C)C)c(-c2ccccc2)n1	KDM5B inh 32µM
Cc1cc2c(-c3ccc(S(C)(=O)=O)cc3)nc(-c3c(C)noc3C)cc2[nH]1	KDM5B inh 35.5µM
COc1ccccc1C1CC(c2ccccc2)=NN1C(=O)c1ccccc1 (configuration not stated)	none (no result: SNCA viab count, IP6K1 inhibitor, SNCA expr inhib)
O=C1N(Cc2cccc(F)c2F)CCCC1(O)CN1CCN(CC2CCC2)CC1 (configuration not stated)	none
O=C(N[C@H]1CCN2C(=O)c3ccccc3NC(=O)[C@@H]2C1)C1CCCCC1	KDM5B inh inconclusive
CCCc1noc(-c2ccn3c(CNC(=O)c4cccnc4)nnc3c2)n1	KDM5B inh 28µM
COCCCNC(=O)C1CCCN(Cc2ccncc2)CCC(=O)NCC1 (configuration not stated)	SNCA expr inhib inconclusive, KDM5B inh 25µM
Cc1cn2nc(C(=O)NCc3ccc(F)cc3F)cc2c(N2CCCC2)n1	SNCA expr inhib inconclusive
CN(Cc1cccnc1)c1ccc2ncc(Nc3ccc(C(F)(F)F)cc3)n2n1	SNCA expr inhib inconclusive, KDM5B inh 25µM
O=C1CCCN1c1ccc(Cn2ccn3nc(-c4ccccc4)c(CO)c3c2=O)cc1	none
CCOc1ccc(N/C=C/C(=O)c2ccc(C)c(C)c2)cc1	none (no result: SNCA viab count, IP6K1 inhibitor, SNCA expr inhib)
Cc1ccc2nc(C3CCN(Cc4ccc(-c5cccs5)cc4)CC3)[nH]c(=O)c2c1	SNCA expr inhib inconclusive, KDM5B inh 28.2µM
CN(Cc1ccccc1)c1cnn(Cc2noc(C3CC3)n2)c(=O)c1	none
O=C(O)CSCC(=O)N[C@H]1CO[C@H]2[C@@H]1OC[C@@H]2Nc1nccc(-c2cccc(F)c2)n1	KDM5B inh 25.1µM
O=C(CCCc1ccccc1)N1CCC(Cc2noc(-c3ccccc3)n2)C1 (configuration not stated)	none (no result: KDM5B inh)
O=C(NCC1CC1)c1nc2c(o1)CCN(Cc1ccc3[nH]ccc3c1)CC2	none
CCc1noc(-c2cccn3c(CNC(=O)c4cc(F)ccc4F)nnc23)n1	KDM5B inh 28µM
CCOC(=O)N1CCN(Cc2nc3cc(NC(=O)c4ccccc4[N+](=O)[O-])ccc3n2C(C)C)CC1	none

High-throughput results deposited in PubChem by National Center for Advancing Translational Sciences (NCATS).
